Assay results: the supplement of paper PMC7530171
Counter-ions that a name gives are not always drawn. ± gives the standard deviation.

The compounds below were run on THP-1 (assay: THP-1 cell loss relative to DMSO control; higher = more host cell loss (toxicity); extreme values may be limits of the assay). Conditions: 10 µM; 4 days; infection: M. tuberculosis H37Rv.
Procedure: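 OICR kinase inhibitor library screened in duplicate at 10 uM against M. tuberculosis-infected THP-1 macrophages, 4 days at 37 C. THP-1 cell loss (cytotoxicity or loss of adherence) was quantified from Hoechst-stained nuclei counts by high-content imaging and normalised to the 1% DMSO control; 100 = complete loss of host cells.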

Structure (SMILES) | THP-1 cell loss
COc1cc(/C=C(\C#N)C(N)=O)cc(CSc2nc3ccccc3s2)c1O | 3 ± 4.2%
Cc1ccc2nc(NCCN)c3ncc(C)n3c2c1 | 100%
COc1cc2ncn(-c3cc(OCc4ccccc4C(F)(F)F)c(C(N)=O)s3)c2cc1OC | 12.2 ± 11%
Cc1ccc(NC(=O)c2ccc(CN3CCN(C)CC3)cc2)cc1Nc1nccc(-c2cccnc2)n1 [Imatinib Mesylate] | 9.14 ± 13%
CC[C@@H]1C(=O)N(C)c2cnc(Nc3ccc(C(=O)N[C@H]4CC[C@H](N5CCN(CC6CC6)CC5)CC4)cc3OC)nc2N1C(C)C | 100%
CCOc1cc2ncc(C#N)c(Nc3ccc(OCc4ccccn4)c(Cl)c3)c2cc1NC(=O)/C=C/CN(C)C [Neratinib] | 55.4 ± 63%
Cc1ccc(Nc2nccc(N(C)c3ccc4c(C)n(C)nc4c3)n2)cc1S(N)(=O)=O [Pazopanib hydrochloride] | 100%
Cc1c[nH]c(/C=C2\C(=O)Nc3ccccc32)c1CCC(=O)O | 10.8 ± 15%
O=C(NOCC1CC1)c1cc(Br)c(F)c(F)c1Nc1ccc(I)cc1Cl | 55.1 ± 9.2%
NC(=O)Nc1cc(-c2cccc(F)c2)sc1C(=O)N[C@H]1CCCNC1 [AZD-7762 hydrochloride] | 100%
O=C(c1ccc(Nc2nccc(-c3cc4ccccc4s3)n2)cc1)N1CCC(N2CCCC2)CC1 | 100%
COc1cc(Nc2c(C#N)cnc3cc(OCCCN4CCN(C)CC4)c(OC)cc23)c(Cl)cc1Cl [Bosutinib] | 59.6 ± 15%
CCN1/C(=C/C(C)=O)Sc2ccc(OC)cc21 | 12.5 ± 2.4%
COc1cccc(-c2cc(=O)c3ccccc3o2)c1N | 26.7 ± 35%
COc1cc2c(Oc3ccc(NC(=O)C4(C(=O)Nc5ccc(F)cc5)CC4)cc3F)ccnc2cc1OCCCN1CCOCC1 | 100%
Cc1cc(F)c(Nc2ncnc3cc(OCc4ccccc4)ccc23)cc1O | 5.29 ± 7.5%
CCCS(=O)(=O)Nc1ccc(F)c(C(=O)c2c[nH]c3ncc(-c4ccc(Cl)cc4)cc23)c1F | 100%
CCOc1cc(N2CCC(O)CC2)ccc1Nc1ncc2c(n1)N(C)c1ccccc1C(=O)N2C | 100%
c1ccc(-c2n[nH]c3c2oc2ccccc23)cc1 | 9.81 ± 5.6%
Nc1nc(Nc2ccc(S(N)(=O)=O)cc2)nn1C(=S)Nc1c(F)cccc1F [Cdk1/2 Inhibitor III] | 5.81 ± 8.1%

Structure (SMILES) | THP-1 cell loss
COc1ccc(CNC(=O)Nc2ncc([N+](=O)[O-])s2)cc1 | 80.8 ± 27%
O=C(Nc1cc(C(F)(F)F)cc(C(F)(F)F)c1)c1cc(Cl)ccc1O | 53 ± 46%
Cn1cc(C2=C(c3ccc(Cl)cc3Cl)C(=O)NC2=O)c2ccccc21 | 15.5 ± 22%
O=C(Nc1c[nH]nc1-c1nc2ccc(CN3CCOCC3)cc2[nH]1)NC1CC1 | 100%
CCCCCCCCCCCCCCCCn1cc[n+](Cc2ccccc2)c1C | 100%
O=C(O)c1ccc2c3c1cccc3c(=O)n1c3ccccc3nc21 [STO-609 acetic acid] | 35.7 ± 5.5%
CNC(=O)c1cc(Oc2ccc(NC(=O)Nc3ccc(Cl)c(C(F)(F)F)c3)c(F)c2)ccn1 | 43.8 ± 13%
CC(=O)Nc1cccc(-n2c(=O)n(C3CC3)c(=O)c3c(Nc4ccc(I)cc4F)n(C)c(=O)c(C)c32)c1 | 100%
Cc1nc2sccn2c(=O)c1CCN1CCC(=C(c2ccccc2)c2ccc(F)cc2)CC1 | 0%
O=c1[nH]ccc2c(S(=O)(=O)N3CCCNCC3)cccc12 [HA 1100 hydrochloride] | 0%
O=C(O)c1cc(N(Cc2ccccc2O)Cc2cc(O)ccc2O)ccc1O [Lavendustin A] | 4.39 ± 6.2%
O=C1Cc2c([nH]c3ccc([N+](=O)[O-])cc23)-c2ccccc2N1 [Alsterpaullone] | 100%
Cc1cccc(-c2[nH]c(C(C)(C)C)nc2-c2ccc3c(c2)OCO3)n1 | 74 ± 1.8%
CCN(CC)CC1CCN(c2ncc3ncnc(Nc4ccc(F)c(Cl)c4)c3n2)CC1 [BIBU 1361 dihydrochloride] | 100%
FC(F)(F)c1ccc(/C=C/c2nc(COc3ccc(CCCCn4ccnn4)cc3)co2)cc1 [Mubritinib] | 51 ± 24%
C=CC(=O)Nc1cccc(Oc2nc(Nc3ccc(N4CCN(C)CC4)cc3OC)ncc2Cl)c1 | 42.4 ± 7.4%
CN1C(=O)C(Cc2c[nH]c3ccccc23)NC1=S (stereo not given) [Necrostatin-1] | 2.6 ± 3.7%
Cc1cc(I)ccc1Nc1c(C(=O)NOCC2CC2)cc(F)c(F)c1F | 100%
Nc1cc(C(F)(F)F)c(-c2cc(N3CCOCC3)nc(N3CCOCC3)n2)cn1 | 73.3 ± 38%
COc1cc(Nc2ncc(F)c(Nc3ccc4c(n3)NC(=O)C(C)(C)O4)n2)cc(OC)c1OC | 63.4 ± 52%
